Laboratory results published in PubChem BioAssay AID686978 (National Center for Advancing Translational Sciences (NCATS), 2013).
Out of some 420,000 compounds screened, about 64,000 (15%) were called active. Another 27% or so got no clear call; they are omitted. The call rests on the fitted dose curve; in most records, active means well fitted inhibition curve with a large enough effect; inconclusive means small, poorly fitted or top-dose-only effect; inactive means flat fitted curve, though single readings scatter. A selection follows.

Test: qHTS for Inhibitors of human tyrosyl-DNA phosphodiesterase 1 (TDP1): qHTS in cells in absence of CPT; further: nearly all actives have a fitted effect of over 55% in size
Settings: DT40 Tdp1-/- hTDP1 cells, no CPT, ATP luminescence, 48 h; activity change, negative = growth inhibition: at 46.2 µM (top of the series)
Procedure, shortened: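 Readout: luminescence from CellTiter-Glo after 30 min in the dark at RT. Cells: DT40 Tdp1-/- with stable hTDP1, 400/well. Exposure: compounds alone, ≥48 hr, 37 °C.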
On the % scale 0 is the no-effect control and ±100 the full control effect; potency means the concentration at half of the fitted maximal effect.

Row | SMILES | activity change, negative = growth inhibition | Potency
1 | Cc1cccc(NC(=S)N2CCCC(c3nc4ccccc4[nH]3)C2)c1 (centres undefined) | 7.85% (inactive) | 
2 | CCCn1c(=N)n(CC(=O)c2ccc(Cl)c(Cl)c2)c2ccccc21 |  | 11.6 µM (active)
3 | COc1cc2c(cc1OC)C(Cc1cc(OC)c(OC)cc1[N+](=O)[O-])=NCC2 |  | 11.6 µM (active)
4 | CCOC(=O)CNC(=O)CSc1nnnn1-c1cc(C)ccc1C | -6.94% (inactive) | 
5 | Cc1oc2nc(SCC(=O)NCc3cccnc3)nc(N)c2c1C | 0.424% (inactive) | 
6 | Fc1cccc(Cc2noc(CN3CCN(c4cnccn4)CC3)n2)c1 | -6.03% (inactive) | 
7 | CCCCN1C(=O)c2[nH]nc(-c3ccccc3O)c2C1c1cccc(OCc2ccccc2)c1 (centres undefined) |  | 18.4 µM (active)
8 | CC(=O)c1ccc(NC(=O)C2CC(=O)Nc3nc4ccccc4n32)cc1 (centres undefined) | -8.52% (inactive) | 
9 | Cc1c(NC(=O)Nc2ccc(F)c(Cl)c2)c(=O)n(-c2ccccc2)n1C | -1.88% (inactive) | 
10 | COc1cccc2c1CCC(NC(C)=O)C2=O (centres undefined) | -4.13% (inactive) | 
11 | COc1cc(OC)cc(C(=O)Nc2ccc(-c3nc4ccccc4o3)c(O)c2)c1 |  | 16.4 µM (active)
12 | Cc1ccc2nc(Nc3ccccc3O)nc(-c3ccccc3)c2c1 | -8.65% (inactive) | 
13 | CCOC(=O)N1CCN(Cc2nc3cc(NC(C)=O)ccc3n2C)CC1 | 0.858% (inactive) | 
14 | COc1cc2c(cc1OC)C(=O)NCC(C)(C)O2 | -7.76% (inactive) | 
15 | CCCC(=O)Nc1ccc2c(c1)nc1n2CCSC1 | -2.08% (inactive) | 
16 | CN(C)c1ccc(CNC(=O)CN2C(=O)COc3ccc(S(=O)(=O)N4CCCC4)cc32)cc1 | 7.19% (inactive) | 
17 | Cc1cc(NC(=O)CCC(=O)N(CC(=O)NCC2CCCO2)c2ccccc2C)no1 (centres undefined) | 1.54% (inactive) | 
18 | CC1CC(C)CN(C(=O)CSc2nnc(CSc3ncccn3)n2C)C1 (centres undefined) | -7.34% (inactive) | 
19 | CCCN1C2CCCC1CC(NC(=O)c1cccc(OC)c1)C2 (centres undefined) | -4.33% (inactive) | 
20 | CCc1ccc(C2C(C(=O)Nc3ccccc3)=C(C)Nc3c(C(=O)Nc4ccc(C)cc4)cnn32)cc1 (centres undefined) |  | 23.1 µM (active)
21 | CCN(CC(=O)NCCc1ccccc1)S(=O)(=O)c1ccc(C)cc1 | -8.2% (inactive) | 
22 | CCOC(=O)/C(C#N)=C/c1cn(CCC(=O)O)nc1-c1ccc(Br)cc1 | -6.75% (inactive) | 

Row | SMILES | activity change, negative = growth inhibition | Potency
23 | CCOc1ccc(NC(=O)C2CCCN(C(=O)Nc3ccccc3)C2)cc1 (centres undefined) | -0.394% (inactive) | 
24 | CCOc1cc(/C=N/n2cnnc2)c(Br)cc1O | -16.7% (inactive) | 
25 | COc1ccc(C(=O)Nc2c(Cl)cc(Cl)cc2C(=O)N2CCC(C)CC2)cc1 | -25.7% (inactive) | 
26 | O=C(N1CCOCC1)N(Cc1ccccc1)c1ccccn1 | -18.7% (inactive) | 
27 | CN1C(=O)CC(N2CCN(c3ccccn3)CC2)C1=O (centres undefined) | -6.92% (inactive) | 
28 | O=C(NCCCN1CCCCCC1)C1CC(=O)N(C2CCCC2)C1 (centres undefined) | -3.95% (inactive) | 
29 | CC1CCCCC1NC(=O)Cn1c(=O)cnc2ccccc21 (centres undefined) | -4.01% (inactive) | 
30 | CCc1nccn1S(=O)(=O)c1cccc([N+](=O)[O-])c1 | 0.702% (inactive) | 
31 | CCc1ccc(C2CC(=O)c3c([nH]c(C(=O)OCc4ccc(C)cc4)c3C)C2)cc1 (centres undefined) |  | 7.31 µM (active)
32 | CCOC(=O)C1CCCN(C(=O)c2ccc3c(c2)sc2nc(-c4ccc(CC)cc4)cn23)C1 (centres undefined) |  | 5.17 µM (active)
33 | CCc1ccccc1N1C(=O)C2C3CC(=O)C(c4ccccc43)C2C1=O (centres undefined) | 18.8% (inactive) | 
34 | O=C(NCc1ccccc1)C(=O)NCC(c1ccco1)S(=O)(=O)c1ccc(Cl)cc1 (centres undefined) |  | 18.4 µM (active)
35 | C=CCn1c(SCc2ccc(Cl)c(Cl)c2)nnc1C(CO)NC(=O)c1ccc(OC)cc1 (centres undefined) |  | 20.6 µM (active)
36 | Cc1ccc(NC(=O)CN2C(=O)NC(C)(c3ccc(Cl)cc3)C2=O)c(Br)c1 (centres undefined) | -22.8% (inactive) | 
37 | COC(=O)CN1C(C)=Nc2ccc(Br)cc2C1c1ccccc1 (centres undefined) | -22.8% (inactive) | 
38 | COc1cccc(CC(=O)Nc2nc(-c3ccc(OC)c(OC)c3)cs2)c1 |  | 18.4 µM (active)
39 | Cc1ccc2[nH]c3c(=O)n(CC(=O)NC(C)C)ncc3c2c1 | 4.21% (inactive) | 
40 | O=C(NNC(=S)Nc1ccc(F)cc1)[C@H]1C[C@@H]1c1ccccc1 | -21.6% (inactive) | 
41 | O=C(Nc1nc2ccc(F)cc2s1)c1nc(SCc2ccccc2F)ncc1Cl | -6.24% (inactive) | 
42 | CCc1ccc(S(=O)(=O)Nc2cc3c(cc2N2CCCCC2)n(C)c(=O)c(=O)n3C)cc1 | -11.4% (inactive) | 
43 | Cn1c(=O)c2c(nc(Oc3ccc(C#N)cc3)n2Cc2ccc(Cl)cc2Cl)n(C)c1=O | 1.97% (inactive) | 
44 | C#CCN(C[C@H]1[C@H](OC(=O)NC2CCCC2)[C@H](OC(=O)NC2CCCC2)C[C@H]2C(=O)N(c3ccccc3)C(=O)[C@@H]12)S(=O)(=O)c1ccc(C)cc1 | -8.47% (inactive) | 

Row | SMILES | activity change, negative = growth inhibition | Potency
45 | Cc1cccc(C(=O)NCc2nnc(SC(C)C(=O)Nc3nnc(C)s3)n2C)c1 (centres undefined) | -10.8% (inactive) | 
46 | COc1ccc(CCN(C)C(=O)C2CCCN(Cc3ccc(OC)c(OC)c3)C2)cc1OC (centres undefined) | -13.7% (inactive) | 
47 | COc1ccc(C(=O)OCc2cc(=O)n3ccsc3n2)cc1F | -17.5% (inactive) | 
48 | Cc1ccc(NC2=NC(c3ccccc3)n3c(nc(C)cc3=O)N2)cc1 (centres undefined) | -4.91% (inactive) | 
49 | CCC(C)C(=O)Nc1cc([N+](=O)[O-])ccc1Cl (centres undefined) | -17.5% (inactive) | 
50 | O=C(NCc1ccccc1Cl)C1CCCN1S(=O)(=O)c1ccc(F)cc1 (centres undefined) | -28.8% (inactive) | 
51 | CC(C)(C)CC(C)(C)NCC(O)COCCOc1ccc(Br)cc1 (centres undefined) |  | 2.31 µM (active)
52 | Cc1ccccc1Nc1nnc(SCC(=O)c2cc3ccccc3o2)s1 | -103% (inactive) | 
53 | Clc1ccccc1-c1cc(COc2ccc3ccccc3c2)no1 | -29.6% (inactive) | 
54 | O=c1oc2ccccc2cc1-c1cn(-c2ccccc2)c(=S)[nH]1 |  | 3.26 µM (active)
55 | O=C(/C=C/c1ccccc1[N+](=O)[O-])OC1CCCCC1=O (centres undefined) | 10.5% (inactive) | 
56 | CNC(=O)C[C@H]1C(=O)N(c2ccc(OC)cc2)C[C@@H]1Cc1ccccc1 | -16.7% (inactive) | 
57 | O=C(c1cc(-c2cccs2)on1)N1CCCCC1 | -7.2% (inactive) | 
58 | COc1cccc(C(=O)NC2=NC(c3ccc(N(C)C)cc3)CC(=O)N2)c1 (centres undefined) | -24.2% (inactive) | 
59 | Cc1ccc(C(=O)NC2CCN(C(=O)N3CCOCC3)CC2)cc1 | -6.61% (inactive) | 
60 | COc1ccc(CCOC(=O)CNC(=O)c2ccc(Cl)cc2Cl)cc1 | 11.6% (inactive) | 
61 | COC(=O)Cc1ccc(Oc2ncc(C(F)(F)F)cc2Cl)cc1 | -12.9% (inactive) | 
62 | O=C1C(Cc2ccc(O)cc2)NC(=S)N1Cc1ccccc1 (centres undefined) | 9.72% (inactive) | 
63 | NC(N)=Nc1nc(-c2ccccc2)c2cc(Cl)ccc2n1 |  | 16.4 µM (active)
64 | O=C(Nc1cccc(NC(=O)c2ccccc2[N+](=O)[O-])c1)c1ccccc1Cl | -14.8% (inactive) | 
